# Test results reported in PubChem BioAssay AID2101 (National Center for Advancing Translational Sciences (NCATS), 2009).
# Where “and” joins values, the source holds several entries; their conditions need not be identical. Equal values may be shown once. In all, about 330,000 compounds went through this assay and about 300 (0.091%) were called active. Inconclusive results (about 4%) are left out. Calls follow the shape of the dose curve; as a rule, active = well fitted inhibition curve with a large enough effect; inconclusive = small, poorly fitted or top-dose-only effect, or effect the other way, or another doubt; inactive = no such curve, though single readings can be large or run the other way. Shown is part of a subset that was picked to be rich in actives. A call without a number means that no potency is given here. Where a structure was tested more than once in an assay, its records may differ in their call.
# Target: Lysosomal acid glucosylceramidase (Homo sapiens) (UniProt P04062)
# Test: qHTS Assay for Inhibitors and Activators of N370S glucocerebrosidase as a Potential Chaperone Treatment of Gaucher Disease
# Conditions: N370S GC spleen homogenate, 4MU-glucoside fluorescence; series mostly up to 59.4 µM
# Excerpt: NIH Chemical Genomics Center [NCGC]
# NIH Molecular Libraries Probe Production Centers Network [MLPCN]
# Assay Submitter (PI): Wei Zheng
# Glucocerebrosidase (GC) catalyzes the hydrolysis of beta-glucocerebroside to glucose and ceramide in lysosomes. Mutations in the glucocerebrosidase gene result in Gaucher disease, an autosomal recessive lysosomal storage disorder. Many of the mutations encountered in patients with Gaucher disease are missense alterations that may cause misfolding, decreased stability and/or mistrafficking of this lysosomal protein. […] These inhibitors include iminosugar analogs and three non-iminosugar inhibitors identified from a previous HTS of 62,000 compounds with the wild type recombinant enzyme. However, the enhancement of enzyme activity by the chaperone action of an enzyme inhibitor must be balanced against the direct inhibition of the enzyme. An enzyme activator could also function as a chaperone by binding to the enzyme and helping to correct its misfolding and mistrafficking. While activators for GC have not yet been identified, they may have better therapeutic potential than inhibitors. Therefore the discovery and development of chemical activators may provide a new strategy for the chaperone therapy.
# We have optimized a new assay using N370S mutant GC derived from the spleen of a Gaucher patient. […] In addition, the MLPCN compound library has expanded, which increases the chance of finding new and better probes.
# NCGC Assay Protocol Summary:
# This is a fluorogenic enzyme assay with 4-methylumbelliferyl-beta-D-glucopyranoside as the substrate and N370S glucocerebrosidase from human spleen homogenate as the enzyme preparation. Upon the hydrolysis of this fluorogenic substrate, the resulting product, […] which can be detected by a standard fluorescence plate reader. Data were normalized to the controls for basal activity (without enzyme) and 100% activity (with enzyme). The AC50 values were determined from concentration-response data modeled with the standard Hill equation.
# Assay buffer: 50 mM citric acid (titrated with potassium phosphate to pH 5.0), 100 mM potassium chloride, 10 mM sodium chloride, 1 mM magnesium chloride, 0.01% Tween-20.
# 1536-well assay protocol:
# (1) Add 2 ul/well of spleen homogenate (27 ug final)
# (2) Add 23 nL compounds in DMSO solution. The final titration was 0.5 nM to 58 uM.
# (3) Add 2 ul of substrate (1 mM final)
# (4) Incubate at 37C for 40 min.
# (5) Add 2 ul stop solution (1M NaOH and 1M Glycine mixture, pH 10)
# (6) Detect the assay plate in a ViewLux plate reader (PerkinElmer) with Ex=365 nm and Em=440nm.
# Keywords: Glucocerebrosidase, beta-glucosidase, Gaucher Disease, pharmacological chaperone, chaperone therapy, high throughput screening, glucocerebrosidase inhibitor, MLSMR, MLSCN, NIH Roadmap, qHTS and NCGC
# Potency is read from the fitted curve at half-maximal effect.
row,SMILES,Potency
1,CC(C)CC(C)Nc1ccc(Nc2ccccc2)cc1 (stereo not given),inactive
2,CC(=O)[O][Sn]([c]1ccccc1)([c]1ccccc1)[c]1ccccc1,inactive
3,CC(CCC(=O)O)C1CCC2C3C(O)C[C@@H]4CC(O)CC[C@@]4(C)C3CC[C@@]12C (stereo not given in full),inactive
4,CC(Cl)Cl,inactive
5,CNCC[C@H](Oc1ccc(C(F)(F)F)cc1)c1ccccc1,inactive and 8.91 µM (active)
